The values that follow come from PubChem BioAssay.

Structures are written as SMILES. The source made the active and inactive calls. Unless noted, how the calls were made is not given here.

A short description of assay [1]: compounds binding Alexa647 anti-His antibody – biochemical, small-molecule microarray, 635 nm fluorescence, artefact control for SMM control protein annotation, primary screen (AID 1128).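 Further: score merges feature fluorescence with signal-to-noise for each printed compound spot.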 Conditions: higher = more signal.
Assay [2] has as its system Human papillomavirus type 1a E7 protein (residues 1-88). Briefly: HPV1a E7 small-molecule binders, primary screen, biochemical, small-molecule microarray, residues 1-88, 635 nm (AID 1129). Conditions: small-molecule microarray binding, fluorescence 635 nm; higher = more signal.
Assay [3] concerns the target Focal adhesion kinase 1 (Homo sapiens) (UniProt Q05397). Nature of the assay: PTK2 protein binding on printed compound slides – biochemical, small-molecule microarray, 635/667 nm fluorescence, BSA, DTT, primary screen (AID 1130).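 Further: composite of spot emission at 667 nm and signal to noise over triplicate slides.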 Conditions: 635 nm fluorescence, higher = more signal.
Assay [4] has as its system Fibrinogen (Alexa647-labelled). Nature of the assay: Alexa647-fibrinogen binding to printed small molecules – biochemical, small-molecule microarray, 635/667 nm fluorescence, artefact control for SMM control-protein annotation, profiling panel (AID 1131).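 Further: z-score merges 667 nm fluorescence with per-spot signal-to-noise over triplicate slides.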 Conditions: fibrinogen-A647 binding fluorescence, higher = more signal.
Assay [5] concerns the target Follistatin (Homo sapiens) (UniProt P19883). Briefly: FST protein binding to printed compounds – biochemical, small-molecule microarray, 635/667 nm fluorescence, primary screen (AID 1132). As to conditions: 635 nm fluorescence, higher = more signal.
Assay [6] addresses Fibroblast growth factor 2 (Homo sapiens) (UniProt P09038). Briefly: basic fibroblast growth factor binding to printed compounds – biochemical, small-molecule microarray, 635/667 nm fluorescence, primary screen (AID 1133). Conditions: FGF2, fluorescence 635/667, higher = more signal.
Assay [7] can be described thus: JC-1 mitochondrial potential readout, lung cancer cells – cell-based, A549, JC-1 fluorescence, basal, 24 h, 100 nL, profiling panel (AID 1138).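 Further: A549 lung adenocarcinoma cells under basal conditions with no added stimulus; test concentration not given here.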 Conditions: higher = more signal.
The test system of a further assay is Lefty1. Briefly: Lefty1 protein binding to printed compounds – biochemical, small-molecule microarray, 635/667 nm fluorescence, primary screen (AID 1139). As to conditions: fluorescence 635/667, higher = more signal.
In assay [8] the test system is wheat germ agglutinin (Triticum aestivum), Alexa647-labelled. Nature of the assay: Alexa647-WGA lectin binding to printed small molecules – biochemical, small-molecule microarray, 635/667 nm fluorescence, artefact control for SMM control-protein annotation, profiling panel (AID 1140).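 Further: score merges 667 nm feature emission with signal to noise over triplicate slides.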 Conditions: WGA-A647 binding, 635 nm fluorescence, higher = more signal.
Assay [9] has as its target Luciferin 4-monooxygenase (Photinus pyralis) (UniProt P08659). Briefly: inhibition of purified Photinus pyralis luciferase – biochemical, luminescence, purified enzyme, 2006 set, primary screen (AID 1141).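 Further: cell-free assay with purified firefly luciferase at 100 ng per well in PBS; test concentration not given here.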 As to conditions: purified firefly luciferase, SteadyGlo luminescence, 30 min; higher = more signal, called active from +8 up or from −8 down.
In assay [10] the test system is Wnt5a (protein binding on small-molecule microarray). Briefly: small molecules binding Wnt5a protein – biophysical, small-molecule microarray, 635/667 nm fluorescence, primary screen (AID 1142).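 Further: fluorescence read at 667 nm with signal to noise per printed feature.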 Conditions: 635 nm fluorescence, higher = more signal.
Assay [11] can be described thus: ATP-based viability of Huh7 replicon cells – cell-based, CellTiter-Glo luminescence, basal, 48 h, cytotoxicity control for HCV replication inhibitor project, primary screen (AID 1143).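 Further: Huh7 hepatoma cells carrying a hepatitis C replication reporter with no stimulus; test concentration not given here.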 As to conditions: higher = more signal, called active from +8 up or from −8 down. (In general: In antiviral work, replicon cells carry a viral genome segment that copies itself.)
Assay [12] in a line: Pseudomonas biofilm growth suppression – PAO1 strain, BacTiter-Glo luminescence, LB-PBS, primary screen (AID 1144). Conditions: P. aeruginosa PAO1 biofilm, 12 h, higher = more signal.
A short description of assay [13]: basal CRE-LacZ reporter activity in PC12 – cell-based, unstimulated, primary screen (AID 1145). Conditions: no forskolin, luminescence, 4.5 h, higher = more signal, called active from +8 up or from −8 down.
A short description of assay [14]: forskolin-driven CRE-LacZ activity in PC12 – cell-based, CRE-LacZ reporter, forskolin-stimulated, primary screen (AID 1146).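 Further: PC12 cells with 6xCRE LacZ reporter stimulated by forskolin 10 µM; beta-galactosidase reporter signal reflecting CREB driven transcription.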 Conditions: luminescence, 4.5 h, higher = more signal, called active from +8 up or from −8 down.
The target of assay [15] is Streptavidin (Streptomyces avidinii) (UniProt P22629). Briefly: compounds binding control protein streptavidin – biophysical, small-molecule microarray, 635/667 nm fluorescence, artefact control for SMM compound annotation, primary screen (AID 1147).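 Further: signal reflects streptavidin binding to arrayed compounds as a control protein.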 As to conditions: higher = more signal.
The nature of assay [16]: probe aInhba binding on compound microarray – biochemical, small-molecule microarray, 635/667 nm fluorescence, primary screen (AID 1148).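 Further: score merges 667nm spot fluorescence with signal-to-noise for antibody binding to printed compounds.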 Conditions: higher = more signal.
Assay [17] has as its target Torsin-1A (Homo sapiens) (UniProt O14656). Nature of the assay: TOR1A wild-type binding on microarray – cell lysate, small-molecule microarray, lysate, 635/667 nm, primary screen (AID 1149). As to conditions: COS7 hTOR1A-WT lysate, 635 nm fluorescence, higher = more signal.
Assay [18] has the same target. Nature of the assay: torsin A mutant lysate binding on microarrays – cell lysate, small-molecule microarray, COS7 lysate, 635/667 nm fluorescence, primary screen (AID 1150).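 Further: score pools 667 nm emission and signal to noise measuring lysate protein binding.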 As to conditions: COS7 hTOR1A mutant lysate, 635 nm fluorescence, higher = more signal.
For assay [19], the system named is Sonic hedgehog protein (Shh). Briefly: Sonic hedgehog microarray binding compounds – biochemical, small-molecule microarray, 635/667 nm fluorescence, primary screen (AID 1151).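 Further: Shh protein binding to compounds spotted on small-molecule microarray slides; score combines spot fluorescence intensity with signal-to-noise across triplicate slides.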 As to conditions: 635 nm fluorescence, higher = more signal.

Sequence of Follistatin (Homo sapiens) (P19883 whole entry, looked up): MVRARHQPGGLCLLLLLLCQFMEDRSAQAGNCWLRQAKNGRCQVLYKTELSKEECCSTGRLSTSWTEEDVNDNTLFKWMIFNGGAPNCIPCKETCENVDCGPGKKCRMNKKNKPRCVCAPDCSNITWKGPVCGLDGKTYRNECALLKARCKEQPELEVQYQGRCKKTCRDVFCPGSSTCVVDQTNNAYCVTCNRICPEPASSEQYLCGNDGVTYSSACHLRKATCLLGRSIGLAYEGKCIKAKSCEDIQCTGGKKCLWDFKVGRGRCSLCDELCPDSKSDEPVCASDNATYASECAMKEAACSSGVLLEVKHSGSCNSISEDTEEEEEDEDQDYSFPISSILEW
Sequence of Streptavidin (Streptomyces avidinii) (P22629 whole entry, looked up): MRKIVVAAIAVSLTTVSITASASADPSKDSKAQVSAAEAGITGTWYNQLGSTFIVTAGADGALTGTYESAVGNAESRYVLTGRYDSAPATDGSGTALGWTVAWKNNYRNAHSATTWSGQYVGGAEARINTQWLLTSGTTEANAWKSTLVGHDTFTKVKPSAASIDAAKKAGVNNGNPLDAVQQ
Sequence of Focal adhesion kinase 1 (Homo sapiens) (Q05397 whole entry, looked up): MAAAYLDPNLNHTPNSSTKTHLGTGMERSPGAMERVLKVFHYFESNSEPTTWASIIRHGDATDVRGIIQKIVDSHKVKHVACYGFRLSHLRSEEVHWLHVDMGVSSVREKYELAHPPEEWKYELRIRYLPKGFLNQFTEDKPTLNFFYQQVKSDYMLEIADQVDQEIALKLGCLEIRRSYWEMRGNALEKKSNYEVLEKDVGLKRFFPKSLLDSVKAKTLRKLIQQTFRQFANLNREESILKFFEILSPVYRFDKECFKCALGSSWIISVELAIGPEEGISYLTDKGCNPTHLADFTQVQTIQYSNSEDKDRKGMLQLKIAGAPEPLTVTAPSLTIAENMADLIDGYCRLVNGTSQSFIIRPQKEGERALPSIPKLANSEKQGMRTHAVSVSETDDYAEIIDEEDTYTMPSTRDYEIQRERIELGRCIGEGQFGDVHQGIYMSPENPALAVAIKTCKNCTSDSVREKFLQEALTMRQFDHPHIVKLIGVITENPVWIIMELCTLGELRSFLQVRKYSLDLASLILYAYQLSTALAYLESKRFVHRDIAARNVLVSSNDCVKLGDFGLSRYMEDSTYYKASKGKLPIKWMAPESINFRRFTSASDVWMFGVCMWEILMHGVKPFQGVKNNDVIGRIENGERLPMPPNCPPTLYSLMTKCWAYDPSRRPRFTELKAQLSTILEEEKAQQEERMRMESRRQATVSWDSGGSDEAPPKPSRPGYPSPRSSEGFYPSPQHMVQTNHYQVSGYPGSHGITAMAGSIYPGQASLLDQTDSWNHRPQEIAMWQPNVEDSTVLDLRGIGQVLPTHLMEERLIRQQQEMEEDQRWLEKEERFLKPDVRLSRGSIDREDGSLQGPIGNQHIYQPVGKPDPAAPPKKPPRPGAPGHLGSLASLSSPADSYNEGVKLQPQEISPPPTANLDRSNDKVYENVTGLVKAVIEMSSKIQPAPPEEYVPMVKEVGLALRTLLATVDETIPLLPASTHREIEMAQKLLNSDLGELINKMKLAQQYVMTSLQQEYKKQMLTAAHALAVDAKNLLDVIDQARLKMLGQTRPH
Sequence of Fibroblast growth factor 2 (Homo sapiens) (P09038 whole entry, looked up): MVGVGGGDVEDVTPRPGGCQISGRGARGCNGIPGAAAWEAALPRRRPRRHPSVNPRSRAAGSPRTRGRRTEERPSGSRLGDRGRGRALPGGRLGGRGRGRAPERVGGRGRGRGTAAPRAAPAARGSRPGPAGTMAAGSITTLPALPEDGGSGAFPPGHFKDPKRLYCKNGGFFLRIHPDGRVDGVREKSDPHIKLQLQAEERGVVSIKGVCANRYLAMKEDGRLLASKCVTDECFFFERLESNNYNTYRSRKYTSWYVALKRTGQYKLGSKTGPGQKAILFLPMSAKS
Sequence of Torsin-1A (Homo sapiens) (O14656 whole entry, looked up): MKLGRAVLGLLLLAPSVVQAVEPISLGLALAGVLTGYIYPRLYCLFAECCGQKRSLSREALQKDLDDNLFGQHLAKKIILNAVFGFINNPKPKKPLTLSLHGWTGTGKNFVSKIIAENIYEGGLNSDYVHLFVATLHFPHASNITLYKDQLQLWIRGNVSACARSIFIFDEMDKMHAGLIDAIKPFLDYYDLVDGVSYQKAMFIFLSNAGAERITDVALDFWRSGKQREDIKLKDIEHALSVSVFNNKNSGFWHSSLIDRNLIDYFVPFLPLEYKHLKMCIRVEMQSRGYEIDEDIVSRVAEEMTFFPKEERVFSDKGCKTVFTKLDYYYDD
Sequence of Luciferin 4-monooxygenase (Photinus pyralis) (P08659 whole entry, looked up): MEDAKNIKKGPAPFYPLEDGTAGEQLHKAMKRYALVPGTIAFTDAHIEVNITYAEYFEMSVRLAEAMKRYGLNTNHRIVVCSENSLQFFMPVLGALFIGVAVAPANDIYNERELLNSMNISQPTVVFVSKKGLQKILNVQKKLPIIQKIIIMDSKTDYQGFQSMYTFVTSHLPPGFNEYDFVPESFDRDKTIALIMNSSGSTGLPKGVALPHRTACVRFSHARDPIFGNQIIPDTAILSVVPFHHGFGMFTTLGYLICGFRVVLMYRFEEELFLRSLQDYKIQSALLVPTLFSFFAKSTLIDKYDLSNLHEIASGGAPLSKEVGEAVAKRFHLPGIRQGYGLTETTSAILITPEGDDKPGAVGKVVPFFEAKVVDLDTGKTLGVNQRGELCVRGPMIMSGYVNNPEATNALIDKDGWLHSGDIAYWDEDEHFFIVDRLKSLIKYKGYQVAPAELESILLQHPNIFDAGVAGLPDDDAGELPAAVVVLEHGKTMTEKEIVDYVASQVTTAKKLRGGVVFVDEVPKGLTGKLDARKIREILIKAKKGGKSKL

With `C=CCOC(=O)[C@@H]1[C@H]2C(=O)O[C@H](c3ccccc3)[C@H](c3ccccc3)N2[C@H](c2ccc(OCCOC(=O)[C@H]3C[C@H]4C(=O)N[C@@H](CCCCN(C)C)C(=O)N4[C@H]3c3cccc(OCCO)c3)cc2)[C@@]12C(=O)Nc1ccc(I)cc12`, the composite z-score was found to be 2.94 in [1]; 1.17 in assay [2]; 0.319 in assay [3]; 0.758 in assay [4]; 1.48 in assay [5]; 1.59 in assay [6]. In addition, the composite z-score came out at 1.49 in the assay with Lefty1; 0.768 in assay [8]; 0.402 in assay [10]; 0.458 in [15]; 0.019 in assay [16]; 1.61 with Torsin-1A (Homo sapiens) [17]. Moreover, the composite z-score was 1.52 with Torsin-1A (Homo sapiens) [18] and 2.05 in assay [19]. In addition, the z-score in assay [7] was -0.717; in [9], -0.517 (inactive); in [11], -0.015 (inactive); in [12], 0.172 (inactive); in assay [13] it was -0.801 (inactive); in assay [14], 0.387 (inactive).
Consider `CCOc1cc(C(O)C2C=CC3C(=O)N(C)C(=O)C3N2N2CCCCC2)ccc1O` (stereo not given), for which the composite z-score is 1 in assay [1]; -0.158 in assay [2]; 0.125 in assay [3]; 0.498 in assay [4]; 0.746 in assay [5]; 0.1 in assay [6]. In addition, the composite z-score with Lefty1 was 0.192; in assay [8], 0.335; in assay [10] it was 0.194; in assay [15] it was 0.3; in assay [16] it was -0.137; with Torsin-1A (Homo sapiens) [17], 0.28. Further, the composite z-score with Torsin-1A (Homo sapiens) [18] worked out at 0.221; in [19], 0.0937. For the same compound, the z-score is -0.634 in assay [7]; -0.906 (inactive) in assay [9]; 0.862 (inactive) in assay [11]; -0.401 (inactive) in assay [12]; 0.433 (inactive) in [13]; -0.499 (inactive) in assay [14].
As for `C=CCC(OC(C)=O)[C@@H]1[C@@H](N(Cc2ccc(-c3ccccc3)cc2)C(=O)c2cccc3ccccc23)c2cc(OCCCO)ccc2N1C(=O)Cc1ccc2ccccc2c1` (stereo not given in full), the composite z-score is 0.23 in assay [1]; -0.0083 in assay [2]; -0.0525 in assay [3]; -0.545 in assay [4]; 0.295 in [5]; -0.327 in assay [6]. Besides, the composite z-score in the assay with Lefty1 was 0.191; in [8] it was 0.605; in [10] it was -0.195; in [15], -0.0695; in assay [16], -0.17; with Torsin-1A (Homo sapiens) [17], 0.0517. The composite z-score with Torsin-1A (Homo sapiens) [18] is 0.12; in [19], 0.39. In addition, the z-score was 0.31 in assay [7]; -0.105 (inactive) in assay [9]; -1.31 (inactive) in [11]; 0.457 (inactive) in [12]; 0.423 (inactive) in [13]; -0.481 (inactive) in assay [14].
Turning to `CN1C(=O)C2C=CC(C(O)Cc3ccccc3)N(N(c3ccccc3)c3ccccc3)C2C1=O` (stereo not given), the composite z-score in [1] is 0.548; in assay [2] it was 1.17; in assay [3], 0.293; in assay [4] it was 0.331; in assay [5], 0.307; in assay [6] it was -0.622. For the same compound, the composite z-score in the assay with Lefty1 was -0.0212; in assay [8], 0.201; in [10], 0.0159; in assay [15], 2.18; in [16], 0.191; with Torsin-1A (Homo sapiens) [17], 0.0867. Moreover, the results for the composite z-score (with Torsin-1A (Homo sapiens) [18]; in [19]) were 0.25 and -0.572, respectively. Also, the z-score in assay [7] is 0.54; in [9], -0.397 (inactive); in assay [11], 0.443 (inactive); in [12] it was -0.597 (inactive); in assay [13] it was 0.264 (inactive); in assay [14], 0.6 (inactive).
